In PubChem BioAssay (Tox21):
Records with an inconclusive call do not appear. Entries that show only a call come without a potency. Unmarked numbers belong to inactive results. Active and inactive are the calls of the source. Calls follow the shape of the dose curve; as a rule, active = well fitted cell-killing curve with a large enough effect in the repeat runs; inconclusive = weak or mixed curves, or effect the other way; inactive = flat fitted curve, though single readings scatter.

Tests used:
[1] = cAMP Responsive Elements (CRE) small molecule antagonists, cell-based qHTS assay: qHTS cell viability counter screen (AID 2060913); also: nearly all actives have a fitted effect of over 40% in size
Method in brief: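 HEK293T CRE-bla, 2,000 cells/well, 18 h preincubation; cpd in DMSO + NKH477 0.25 uM final, 3 h 37 C/5% CO2; LiveBLAzer 2 h RT, then CellTiter-Glo 30 min RT, luminescence.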

[2] = cAMP Responsive Elements (CRE) small molecule agonists, cell-based qHTS assay: qHTS cell viability counter screen (AID 2060914);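 also: viability read after 3 h of compound exposure; nearly all actives have a fitted effect of over 50% in size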
Method in brief: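 Cytotoxicity counter screen multiplexed with the CRE-bla reporter assay in HEK 293T cells: 3 h compound exposure at 37 °C, followed by CellTiter-Glo luminescence measured in the same wells.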

Row | SMILES | Potency [1] | Potency [2] | viability change, negative = cytotoxic [1] | activity change, negative = cytotoxicity [2]
1 | CN1C(C(=O)Nc2ccccn2)=C(O)c2ccccc2S1(=O)=O | inactive | inactive |  | 
2 | CCCCCCCO | inactive | inactive |  | 
3 | CN1C(C)(C)CC(O)CC1(C)C | inactive | inactive |  | 
4 | O=C(O)c1cc2ccccc2cc1O | inactive | inactive |  | 
5 | Nc1cccc(S(=O)(=O)c2cccc(N)c2)c1 | inactive | inactive |  | 
6 | CC(C)=CC1CC(C)CCO1 (centres undefined) | inactive | inactive |  | 
7 | FC(F)(F)c1ccccc1 | inactive | inactive |  | 
8 | CCCCOC(=O)c1ccccc1 | inactive | inactive |  | 
9 | COC(=O)CCS | inactive | inactive |  | 
10 | Fc1ccc(C(c2ccc(F)cc2)N2CCNCC2)cc1 | inactive | inactive |  | 
11 | CCC(=O)O[C@H]1[C@H](O[C@@H]2[C@@H](C)[C@H](O[C@H]3C[C@@](C)(OC)[C@@H](O)[C@H](C)O3)[C@@H](C)C(=O)O[C@H](CC)[C@@](C)(O)[C@H](O)[C@@H](C)C(=O)[C@H](C)C[C@@]2(C)O)O[C@H](C)C[C@@H]1N(C)C | inactive | inactive |  | 
12 | CCN(CC)CCNC(=O)c1ccc(N)cc1 | inactive | inactive |  | 
13 | CC(=O)CC/C=C(\C)CC/C=C(\C)CC/C=C(\C)CCC=C(C)C | inactive | inactive |  | 
14 | Nc1ccc(C(=O)OCC(O)CO)cc1 (centres undefined) | inactive | inactive |  | 
15 | O=C(O)c1c(O)c(-c2ccccc2)nc2ccccc12 | inactive | inactive |  | 
16 | OCC(CO)n1cnc(-c2ccc(F)cc2)c1-c1ccnc(Oc2ccccc2)n1 | inactive | inactive |  | 
17 | Nc1ccc(NCCO)c([N+](=O)[O-])c1 | inactive | inactive |  | 
18 | O=C(OCC(O)CO)c1ccccc1Nc1ccnc2cc(Cl)ccc12 (centres undefined) | inactive | inactive |  | 
19 | Nc1nnc(-c2ccc([N+](=O)[O-])o2)o1 | inactive | inactive |  | 
20 | O=c1c(O)c(-c2ccc(O)cc2)oc2cc(O)cc(O)c12 | inactive | inactive |  | 
21 | OC[C@@H](O)[C@H](O)[C@H](O)[C@@H](O)CO | inactive | inactive |  | 
22 | C(/C=C/C=C/Nc1ccccc1)=Nc1ccccc1 | inactive | inactive |  | 
23 | CO/N=C(/C(=O)N[C@@H]1C(=O)N2C(C(=O)OCOC(=O)C(C)(C)C)=C(C)CS[C@H]12)c1csc(N)n1 | inactive | inactive |  | 
24 | CC(C)OC(=O)c1ccccc1 | inactive | inactive |  | 
25 | O=C1CC[C@H](C(=O)N2CCCCC2)N1 | inactive | inactive |  | 
26 | CCCCOCCCC | inactive | inactive |  | 

Row | SMILES | Potency [1] | Potency [2] | viability change, negative = cytotoxic [1] | activity change, negative = cytotoxicity [2]
27 | CN1CCOCC1 | inactive | inactive |  | 
28 | CCOC(=O)c1ccccc1OC | inactive | inactive |  | 
29 | CC(=O)Nc1ncc([N+](=O)[O-])s1 | inactive | inactive |  | 
30 | CCCC(=O)OC | inactive | inactive |  | 
31 | CCN1C(=O)c2ccccc2C1Nc1ccc(OCCN2CCCCC2)cc1 (centres undefined) | inactive | inactive |  | 
32 | CCCCC(CC)CN1CN(CC(CC)CCCC)CC(C)(N)C1 (centres undefined) | inactive | inactive |  | 
33 | CCCCNC(=O)NS(=O)(=O)c1ccc(C)cc1 | inactive | inactive |  | 
34 | [O-][N+](=Nc1ccccc1)c1ccccc1 | inactive | inactive |  | 
35 | CCc1cccc(C)c1 | inactive | inactive |  | 
36 | COC1CCC=CO1 (centres undefined) | inactive | inactive |  | 
37 | CC(=O)Oc1ccc(C)cc1 | inactive | inactive |  | 
38 | CCCCCCCCCCCC | inactive | inactive |  | 
39 | O=C(c1ccccc1)C1(O)CCCCC1 | inactive | inactive |  | 
40 | CC(=O)OCC(=O)[C@@]1(O)CC[C@H]2[C@@H]3CCC4=CC(=O)CC[C@]4(C)[C@H]3C(=O)C[C@@]21C | inactive | inactive |  | 
41 | O=C1OCCO1 | inactive | inactive |  | 
42 | O=S(=O)(O)c1cccc2ccccc12 | inactive | inactive |  | 
43 | N[C@H](C(=O)O)c1ccc(O)cc1 |  |  | 2.5% [at 18.9 µM] | -13.1% [at 18.9 µM]
44 | CC1Cc2ccccc2N1NC(=O)c1ccc(Cl)c(S(N)(=O)=O)c1 (centres undefined) | inactive | inactive |  | 
45 | O=C(O)Cc1cc(I)c(Oc2ccc(O)c(I)c2)c(I)c1 | inactive | inactive |  | 
46 | Cc1cn([C@H]2C=C[C@@H](CO)O2)c(=O)[nH]c1=O | inactive | inactive |  | 
47 | CCOCCC(=O)OCC | inactive | inactive |  | 
48 | O=C1C=CCCC1 | inactive | inactive |  | 
49 | COCC(O)CO (centres undefined) | inactive | inactive |  | 
50 | O=CNNC=O | inactive | inactive |  | 
51 | CSCC[C@H](NC(=O)[C@H](Cc1c[nH]c2ccccc12)NC(=O)CCNC(=O)OC(C)(C)C)C(=O)N[C@@H](CC(=O)O)C(=O)N[C@@H](Cc1ccccc1)C(N)=O | inactive | inactive |  | 
52 | C(=C\c1ccccc1)/c1ccccc1 | inactive | inactive |  | 
